ER stress death – protection against thapsigargin ER stress killing – CSM14.1 cells, ATP luminescence, primary screen; relative survival (cellular ATP), % at 15 µg/mL (by protocol); CSM14.1 thapsigargin ER stress survival; hit rate 0.33% among 48,000;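 active = survival measured by cellular ATP above 50% at 15 µg/ml in the first screen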;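 also: cell death triggered by about 15 µM thapsigargin; ATP read 24 h after thapsigargin was added; plate controls were thapsigargin with DMSO for no effect and DMSO without thapsigargin for full effect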
An asterisk follows results filed as active. The entries come from a sample that favours hits as a whole.

SMILES	ER stress death
Cc1ccc(C2Nc3ccccc3NC3=C2C(=O)CC(c2ccc(Cl)cc2)C3)cc1 (stereo unspecified)	4
CC1CN(C(=O)c2cc(Cl)ccc2Cl)CC(C)O1 (stereo unspecified)	3
CC(Nc1n[nH]c(=O)[nH]c1=O)C(=O)N/N=C/c1ccccc1Cl (stereo unspecified)	0
CCc1ccccc1NC(=O)c1cc(-c2cccs2)nc2ccccc12	3
COc1cc(C(=O)N2CCN(Cc3cccc(Oc4ccccc4)c3)CC2)cc(OC)c1OC	45
COc1cc(C(=O)N2CCN(Cc3ccccc3C(F)(F)F)CC2)cc(OC)c1OC	8
Cc1cccn(C(=O)c2ccc3c(c2)OCO3)c1=NC(=O)c1ccc2c(c1)OCO2	0
COc1cc(C=C2C(=O)NC(=O)NC2=O)cc(Br)c1OCc1ccccc1	8
CC1(C)CC(=O)C2=C(C1)Nc1ccccc1NC2c1ccc(-c2ccccc2)cc1 (stereo unspecified)	121*
O=C(Nc1ncc(Cc2cccc([N+](=O)[O-])c2)s1)c1sc2ccccc2c1Cl	7
COc1ccccc1C(NC(=O)Cc1ccccc1)c1ccc2cccnc2c1O (stereo unspecified)	13
COc1ccc(C=C2C(=O)N(C)C(=O)N(C)C2=O)c(OC)c1OC	2
COc1cc(C(=O)Nc2ccc(N3C(=O)c4ccc(Cl)cc4C3=O)c(C)c2)cc(OC)c1OC	12
COc1ccc(C2CC(=O)C3=C(C2)Nc2ccccc2NC3c2ccc(C)c([N+](=O)[O-])c2)cc1OC (stereo unspecified)	4
Cc1ccc(N2CC(C(=O)N/N=C/c3ccc4c(c3)OCO4)CC2=O)cc1 (stereo unspecified)	0
CC(C)OP(=O)(OC(C)C)C(Nc1cccc(N)c1)c1cccc(N)c1 (stereo unspecified)	81*
O=C(NC(c1ccccc1)c1ccccc1)c1ccc([N+](=O)[O-])cc1	0
COc1ccc(C2CC(=O)C3=C(C2)Nc2ccccc2NC3c2cccc(O)c2)cc1 (stereo unspecified)	-4
COC(=O)c1ccc(C2Nc3ccccc3NC3=C2C(=O)CC(C)(C)C3)cc1 (stereo unspecified)	7
N#C/C(=C\c1ccc(-c2ccc(Cl)c(C(=O)O)c2)o1)C(=O)NCC1CCCO1 (stereo unspecified)	12
CCOc1ccc(/C=N/N2CCN(Cc3cccc4ccccc34)CC2)cc1OC	-5
N#CC(C#N)=NNc1ccc(O)c(C(=O)O)c1	12
O=C(c1ccc([N+](=O)[O-])cc1)N1CCN(Cc2cccnc2)CC1	-8
